Dicer inh: inhibitors of human Dicer processing of pre-microRNA | Q9UPY3 | cat-ELCCA pre-miR-21 Dicer processing, chemiluminescence; stronger effect = higher value | z-score at 25 µM | 6% of 47,000 active | AID 1347074; in the data active = z-score above about 3, passing the limit was not always enough;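 also: plate controls were vehicle for no effect and no enzyme for full effect; higher signal means more uncleaved substrate so more Dicer inhibition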
* hit, by the source's call. This excerpt belongs to a sample that is enriched for hits.

SMILES	Dicer inh
COc1ccc(S(=O)(=O)N2CCSC2c2ccccc2Cl)cc1 (stereo not drawn)	3.32*
COc1ccccc1-c1nnc2ccc3ccccc3n12	3.03*
CC(C)CC(NC(=O)C(C)N)C(=O)O (stereo not drawn)	-0.33
O=C(NCCN1CCOCC1)c1cc2nc(-c3ccc(Br)cc3)cc(C(F)(F)F)n2n1	1.32
Cc1cc(C)c2c(C)nn(-c3ccc(C)c(C)c3)c2n1	-3.49
CCCCSC1=C(C#N)C(=O)NC(c2ccc(O)cc2)S1 (stereo not drawn)	-0.9
O=S(=O)(Nc1ccc2oc(-c3ccccc3F)nc2c1)c1ccccc1	-0.51
COc1ccc(S(=O)(=O)N2CCSC2c2ccccc2OC)cc1 (stereo not drawn)	0.65
CSc1nc(N/C=C(/C#N)C(=O)C2CC2)nc(N(C)C)n1	-2.5
COc1ccc2ccnc(C3C(=O)c4ccccc4C3=O)c2c1	-0.32
Cc1ccc2c(C)nc(NC3=NCN(Cc4ccccc4)CN3)nc2c1	-0.01
N#Cc1c(-c2ccc(Cl)cc2)cc(-c2ccccc2)[nH]c1=S	3.79*
c1ccc(C(CCNc2ncnc3nc[nH]c23)c2ccccc2)cc1	-0.18
CC(=O)COc1ccc(Cl)cc1Cl	-0.48
Cc1occc1-c1nnc(SCC(=O)O)o1	3.36*
Clc1ccc(-c2cc(NC3CCCCC3)n[nH]2)cc1	-4.59
Cc1ccc(-c2nnn(CC(=O)C(C)(C)C)n2)cc1Cl	0.26
Cc1cccc(/C=C/c2nn3c(-c4ccco4)nnc3s2)c1	3.39*
FC(F)(F)c1cc(-c2ccc(Br)cc2)nc2ncnn12	-0.18
Cc1cc(C)nc(SCC(=O)Nc2ccc(Br)cc2)n1	0.91
Cc1nn(-c2ccccc2)cc1/C=N/Nc1nc2ccccc2s1	2.18
COc1ccc2ccccc2c1C(O)c1nccn1C (stereo not drawn)	-3.59
CC1=C(C(=O)OC(C)C)C(c2ccc(F)cc2)n2c(nc3ccccc32)N1 (stereo not drawn)	-0.55
CSc1scc(-c2cccc(Cl)c2)c1C#N	-0.55
Nc1nnc(-c2cc(-c3ccc(O)cc3)on2)o1	0.11
SMILES	Dicer inh
Clc1ccc(CSC2=NCN(Cc3ccccc3)CN2)cc1	-0.52
Nc1ccc(CCc2nc3cc(N)ccc3o2)cc1	3.87*
CCCN1C(=O)C2(/C(=C(/O)c3ccc(F)cc3)C(=O)C(=O)N2CCCOC)c2ccccc21 (stereo not drawn)	3.62*
COc1ccccc1-n1cnc2cc(Nc3nnc(C)c4ccccc34)ccc21	-0.27
Fc1ccc(N=C/C=C/C=C/Nc2ccc(F)cc2)cc1	3.06*
CCOC(=O)C(C)Oc1cc(OC(C)C(=O)OCC)c2c(=O)cc(-c3ccccc3)oc2c1 (stereo not drawn)	4.13*
COc1ccc(/C=C/c2nn3c(-c4ccccc4Cl)nnc3s2)cc1	2.26
O=C(CSc1ncnc2sc3c(c12)CCCC3)NNS(=O)(=O)c1cc(C(F)(F)F)cc(C(F)(F)F)c1	-0.72
S=C(Nc1ccc(C2CCCCC2)cc1)N1CCSCC1	-2.2
CCOCCOC(=O)C1=C(C)NC2=C(C(=O)CCC2)C1c1ccc(C)cc1 (stereo not drawn)	0.1
COc1ccc(C2Nc3ccccc3-c3cc(C)nn32)cc1O (stereo not drawn)	3.63*
C(=C\c1ccccc1)/CN1CCN(C/C=C/c2ccccc2)CC1	-1.6
O=[N+]([O-])c1cccc(-c2nnn(Cc3c(F)cccc3Cl)n2)c1	9.31
O=C(O)c1ccccc1C(=O)OCCO	-0.6
CC1CN(c2nc3ccccc3nc2SCC(=O)N2CCN(C3CCCCC3)CC2)CC(C)O1 (stereo not drawn)	1.78
Cc1ccc(Nc2cc(-c3ccccc3)nc3ncnn23)cc1	3.18*
Cc1nn2c(-c3cccc(NS(=O)(=O)c4ccc(Cl)cc4)c3)nnc2c2ccccc12	2.55
CCCN1C(=O)C2(/C(=C(/O)c3ccc(C)c(F)c3)C(=O)C(=O)N2CCCOC)c2ccccc21 (stereo not drawn)	1.04
Cc1nc(C#N)c(N2CCCCC2)o1	0.14
O=C1CC(c2ccc(Cl)cc2)Sc2nc(-c3ccccc3)nn21 (stereo not drawn)	4.12*
CC(=O)NC(COC(C)=O)C(OC(C)=O)c1ccc([N+](=O)[O-])cc1 (stereo not drawn)	-0.44
CC(C)S(=O)(=O)c1csc(C(=O)N/N=C/C(C)(C)C)c1-n1cccc1	-1.94
S=C(NCCc1ccccc1)NC1CC2C=CC1C2 (stereo not drawn)	-0.15
O=C(c1ccc(F)cc1)c1oc2ccccc2c1NC(=O)C1COc2ccccc2O1 (stereo not drawn)	-0.34
CCSc1nc2c(c(=O)[nH]1)C1(CCCC1)Cc1ccccc1-2	0.22
SMILES	Dicer inh
Cc1cc2oc(=O)cc(O)c2cc1C	0.66
COc1ccc(-c2ccc(C#N)c(SCc3ccccn3)n2)cc1	2.39
COC(=O)COc1ccc2c(=O)c(Oc3ccccc3Cl)c(C(F)(F)F)oc2c1	-1.08
Clc1cc(Br)cc(Cl)c1-n1cccc1	0.02
CNS(=O)(=O)c1ccc2[nH]c(=O)c(=O)[nH]c2c1	0.69
O=C(NC(=S)N1CCN(c2ncc(C(F)(F)F)cc2Cl)CC1)c1ccccc1	30*
COc1ccccc1C1Nc2c(C)cc(C)cc2-c2cc(C)nn21 (stereo not drawn)	2.9
CN1C2CCC1CC(NC(=O)CSc1nnc(N)s1)C2 (stereo not drawn)	0.93
COC(=O)C1SC/C(=N\O)C1C(=O)OC (stereo not drawn)	-3.27
COc1ccc(Cl)cc1NC(=O)NNC(=O)c1cc(C)n(C(C)(C)C)n1	1
Cc1nnc(SCC(=O)c2c[nH]c3ccccc23)n1-c1ccccc1	4.31*
C=CCn1c(=O)n(-c2ccc(C)cc2)c(=O)c2cc(-c3ccccc3)sc21	-0.59
Cc1c(C)c(C)c(S(=O)(=O)Nc2cc(Cl)cc(Cl)c2)c(C)c1C	0.7
O=C(O)c1ccc(N2C(=O)c3cccnc3C2=O)cc1	4.45*
CC(C)c1ccc(NCN2C(=O)CCC2=O)cc1	3.67*
COc1cc(O)ccc1C1Nc2ccccc2-c2cc(C)nn21 (stereo not drawn)	0.34
N#C/C(=C\c1ccc(OC(=O)c2cccs2)cc1)c1ccccn1	1.58
O=C(Nc1ccc(N2CCOCC2)cc1)c1ncn[nH]1	2.03
N/C(=N\OC(=O)Nc1ccc(OC(F)(F)F)cc1)c1cc(Cl)c(N)c(Cl)c1	0.19
Cc1nc2c(cnn2-c2ccccc2)c(=O)n1/N=C/c1ccc2c(c1)OCO2	2.13
CCOC(=O)Nc1c(C(=O)OCC)[nH]c2ccc(F)cc12	2.8
COc1ccc(C2OCC3(COC(C)=O)C(C)C=C(C)C2C3C)cc1 (stereo not drawn)	1.18
CCOc1ccc(/C(O)=C2\C(=O)C(=O)N(c3nnc(C)s3)C2c2ccc(OC)cc2)cc1 (stereo not drawn)	1.44
CCOC(=O)C1=C(C)NC2=C(C(=O)CC(c3ccccc3)C2)C1c1ccc(C)o1 (stereo not drawn)	1.2
COc1ccc2nc3c(cc2c1)c(=O)n(C)c1c3c(=O)n(-c2ccccc2)c(=O)n1-c1ccccc1	-0.73
SMILES	Dicer inh
CCOC(=O)C1=C(C)Nc2nc3ccccc3n2C1c1cccc(O)c1 (stereo not drawn)	1.03
CC(C)(C)c1cc2nc3c(c(=O)n2[nH]1)CN(C1CCCCC1)C3=O	-1.3
O=C(Nc1ccc(Cl)cc1)N1N=C2c3ccccc3CCC2C1c1cccs1 (stereo not drawn)	-0.38
COc1ccc(OC)c(C2SCCN2S(=O)(=O)c2ccc(-c3ccccc3)cc2)c1 (stereo not drawn)	-0.18
Cc1cc2n(n1)C(c1ccccc1O)Nc1c(C)cccc1-2 (stereo not drawn)	5.17*
Cc1[nH]nc(-c2ccc(O)c(C)c2O)c1Oc1ccccc1	3.1*
Cc1ccccc1CN1CCC(N2CCN(CCO)CC2)CC1	1.45
O=C1CCC([N+](=O)[O-])C(c2ccc(OCc3ccccc3)cc2)N1 (stereo not drawn)	0.66

Screens (PubChem BioAssay)
